The nature of test [1]: NCI Yeast Anticancer Drug Screen. Data for the rad50 strain (AID 155).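 Note: 0% = growth of vehicle-only cultures of the same strain.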 The following applies: S. cerevisiae rad50 strain growth inhibition, hits give high values; at 50.0 µM unless noted. In outline:
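Vehicle-treated cultures provide the reference for the growth inhibition reported for compound-exposed, repair-deficient yeast.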

The nature of test [2]: NCI Yeast Anticancer Drug Screen. Data for the mec2-1 strain (AID 157). To be noted: S. cerevisiae mec2-1 strain, hits give high values; at 50.0 µM unless noted. A digest of the protocol: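 Each compound was tested on mec2-1 yeast, a strain altered in DNA damage repair or cell cycle control. Growth inhibition is reported relative to vehicle.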
Test [3] can be described thus: NCI Yeast Anticancer Drug Screen. Data for the sgs1 mgt1 strain (AID 161).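 Note: 0% = growth of cultures given vehicle only.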 The following applies: S. cerevisiae sgs1 mgt1 strain, hits give high values; at 50.0 µM unless noted. A digest of the protocol:
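Inhibition of yeast growth, normalised to vehicle-treated controls, is reported for a strain bearing genetic alterations in DNA damage repair.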

Test [4] in a line: NCI Yeast Anticancer Drug Screen. Data for the cln2 rad14 strain (AID 165).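 Note: 0% = growth equal to vehicle treated cultures.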 To be noted: S. cerevisiae cln2 rad14 strain, hits give high values; at 50.0 µM unless noted. In outline: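 Test compounds were added to cln2 rad14 yeast cultures; inhibition of growth was then determined by comparison with vehicle treatment.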
Test [5] in a line: NCI Yeast Anticancer Drug Screen. Data for the bub3 strain (AID 167). To be noted: S. cerevisiae bub3 mutant strain, hits give high values; at 50.0 µM unless noted. In outline:
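Mutant yeast screening strain plus compound; vehicle-treated cultures serve as the 0% inhibition reference.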

Test [6] can be described thus: NCI Yeast Anticancer Drug Screen. Data for the mlh1 rad18 strain (AID 175). The following applies: S. cerevisiae mlh1 rad18 strain growth inhibition, hits give high values; at 50.0 µM unless noted. In outline:
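Inhibition values reflect reduced growth of mutant yeast versus vehicle-treated controls following compound exposure; the mutations affect DNA damage repair.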

For 19 compounds, growth inhibition results are on record in PubChem BioAssay (NCI).

“And” between values parts separate entries of the source, which are not always exact repeats. Equal entries are not always repeated. About 79,000 compounds went through this panel and 15% of them were active in at least one assay; those are over-represented in the sample as a whole. Values without a mark were called inactive. The source made the active and inactive calls. Cut-off read from the data, not from the text of the source: active = growth inhibition above about 70%; inactive = the rest.

Take `CC12OC3(C)C4CC1C1(C)OC4(C)C3C(O)C21` (centres undefined): the growth inhibition in test [1] was -0.8%; in test [2] it was 4.8%; in test [3], -3.7%; in test [4], -16.6%; in test [5], -6.5%; in test [6], 10.3%.

Turning to `CC(=O)OC[C@H](O)[C@@]1(O)CC[C@H]2[C@@H]3CCC4=CC(=O)C=C[C@]4(C)[C@H]3[C@@H](O)C[C@@]21C`, the growth inhibition in test [1] was 33.2%; in test [2] it was 14.9%; in test [3] it was 23.9%; in test [4], 1.15%; in test [5], 41.6%; in test [6], 27%.

Consider `CS(=O)(=O)OCCN(CCOS(C)(=O)=O)c1ccc(C=Nc2ccc(C(=O)O)c(O)c2)cc1`, for which the growth inhibition is 84.3% (active) in test [1]; 84.5% (active) in test [2]; 79.5% (active) in test [3]; 78.7% (active) in test [4]; 19.8% in test [5]; 94% (active) in test [6].

For the compound `CN1CNC(=O)NC1`, the growth inhibition in test [1] is -37% and 10.6%; in test [2], -25.8% and -10.5%; in test [3], -12.3% and 9.8%; in test [4] it was 4.05% and 8.2%; in test [5], -23.1% and -11.1%; in test [6], -16.1% and 23.9%.

With `CC(C)N(CC(C)(C)O)C(=O)c1ccccc1`, the growth inhibition is -5.35% in test [1]; 11.7% in test [2]; 17.1% in test [3]; 6.1% in test [4]; -14.7% in test [5]; -8.4% in test [6].

In the case of `CC(CC(O)C(=O)O)CC(C)(C)C` (centres undefined), the growth inhibition is -5.95% in test [1]; 8.7% in test [2]; -7.15% in test [3]; -7.3% in test [4]; 22.3% in test [5]; 2.6% in test [6].

Turning to `CC(=Nc1cccc(Cl)c1)c1ccncc1`, the growth inhibition is -44% in test [1]; -10.2% in test [2]; -24.6% in test [3]; -21.2% in test [4]; -6.05% in test [5]; -10.8% in test [6].

`CC/C(CC(=O)CCC(=O)Nc1c(C)cccc1C)=N\NC(=O)NN`: the growth inhibition is -19.4% in test [1]; -22% in test [2]; -4.15% in test [3]; 24.6% in test [4]; 3% in test [5]; -8.5% in test [6].

Turning to `CCOC(=O)CC(CC(=O)OCC)NC(=O)c1ccc(N(C)C(=O)OCc2ccccc2)cc1`, the growth inhibition is 40.1% in test [1]; 5.55% in test [2]; 34.9% in test [3]; 32.9% in test [4]; 14.7% in test [5]; 39.9% in test [6].

For `C=C(C)CC(=O)O.CC(=O)[CH-]C(C)=O.CC(=O)[CH-]C(C)=O.CC(=O)[CH-]C(C)=O.[Zn+2].[Zn]`, the growth inhibition in test [1] is 30.2%; in test [2] it was 10.8%; in test [3], 16.2%; in test [4] it was 6.8%; in test [5], -0.85%; in test [6] it was 21.1%.

Take `O=c1cc2ccccc2nn1-c1ccccc1Cl`: the growth inhibition is 26.1% in test [1]; 6.4% in test [2]; 37.6% in test [3]; 36.5% in test [4]; 25.3% in test [5]; 34.5% in test [6].

Regarding `CC1=NCC[N+]1(CCc1ccccc1)Cc1ccccc1` (centres undefined), the growth inhibition in test [1] is 3.15%; in test [2] it was -5%; in test [3], -19.8%; in test [4], -26.9%; in test [5], -35%; in test [6], -11.7%.

Consider `CCOC(=O)N1CCN(C(=O)CC(C)=O)CC1`, for which the growth inhibition is 2.35% in test [1]; -32.5% in test [2]; -0.15% in test [3]; 19.1% in test [4]; 4.45% in test [5]; 16.6% in test [6].

Turning to `Cc1cc(Nc2nnc(-c3cccnc3Oc3ccccc3)s2)ccc1Br`, the growth inhibition is 1.25% in test [1]; -6.85% in test [2]; -11.6% in test [3]; 16.7% in test [4]; 0.5% in test [5]; -5.35% in test [6].

As to `O=c1[nH]cnc2c1ncn2C1OC(CO)C(O)C1O` (centres undefined), the growth inhibition is 8% and -14.7% in test [1]; 8.25% and -20.1% in test [2]; 0.45% and 12.8% in test [3]; -117% and 5% in test [4]; 15.4% and 21.7% in test [5]; 5.85% and 5.3% in test [6].

On to `CCN(CC)CCN(C(=O)C(C)(C)C)c1ccccc1N`, for which the growth inhibition in test [1] is -30.8%; in test [2], -27.9%; in test [3] it was -17.1%; in test [4] it was -18.6%; in test [5] it was -19.1%; in test [6] it was -4%.

`COCCCC(=O)CNC(C)C`: the growth inhibition in test [1] is -5.05%; in test [2] it was -42.1%; in test [3], -8.75%; in test [4], -15.4%; in test [5], -21.1%; in test [6], -14.4%.

Regarding `CC1=NN(C(=O)c2ccccc2O)C(=O)/C1=C/c1ccccc1O`, the growth inhibition in test [1] was -29.1%; in test [2], -11.8%; in test [3], -14.8%; in test [4], -9.7%; in test [5], -39.5%; in test [6], -24.6%.

As for `CCOC(=O)c1nc2ccccc2nc1NCc1cc(OC)c(OC)c(OC)c1`, the growth inhibition in test [1] was -14.9%; in test [2], -11.9%; in test [3], -10.8%; in test [4] it was 5.65%; in test [5], -7.9%; in test [6] it was -29.4%.
